Several values for one entry are separate records, joined by “and”; a condition that tells them apart may be missing. Equal values may be shown once. Hit rate of the full screen: of about 5,500 compounds, about 2,000 (36%) were called active. Another 18% or so got no clear call; they are omitted. The list shows a part of the results. Values without a mark were called inactive. Rule as the data show it: active = normalized growth mostly below about 0.91 (no sharp cut-off); inconclusive = no clear call, values can overlap the other calls; inactive = mostly above about 0.92.
Assay: chemical genetic growth profiling, strain panel (AID 1159580);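 also: tested at 20 µM; growth read once vehicle control cultures reached saturation at 30 °C; 1 = growth at the plate median or of vehicle wells; lower values mean less growth of the strain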
Conditions: S. cerevisiae deletion strains, growth OD

In the case of `CC(=O)N1CCN(c2ccc(OCC3CO[C@](Cn4ccnc4)(c4ccc(Cl)cc4Cl)O3)cc2)CC1` (stereo partly drawn), the normalized growth (locus YAL021C, strain ccr4, stronger effect = lower value) was 0.196 (active), the normalized growth (locus YAL026C, strain drs2, stronger effect = lower value) was 0.0754 (active) and the normalized growth (locus YAL030W, strain snc1, stronger effect = lower value) was 0.0875 (active). For the same compound, the normalized growth (locus YBL061C, strain skt5, stronger effect = lower value) was 0.0954 (active), the normalized growth (locus YBR009C, strain hhf1, stronger effect = lower value) was 0.0917 (active) and the normalized growth (locus YBR021W, strain FUR4, stronger effect = lower value) was 0.163 (active). The normalized growth (locus YBR023C, strain chs3, stronger effect = lower value) was 0.0942 (active), the normalized growth (locus YBR171W, strain sec66, stronger effect = lower value) was 0.162 (active) and the normalized growth (locus YBR229C, strain ROT2, stronger effect = lower value) was 0.124 (active). The normalized growth (locus YBR231C, strain swc5, stronger effect = lower value) was 0.0937 (active), the normalized growth (locus YBR279W, strain paf1, stronger effect = lower value) was 0.0988 (active) and the normalized growth (locus YCL011C, strain gbp2, stronger effect = lower value) was 0.0885 (active). The normalized growth (locus YCL016C, strain dcc1, stronger effect = lower value) was 0.102 (active), the normalized growth (locus YCL029C, strain bik1, stronger effect = lower value) was 0.087 (active) and the normalized growth (locus YCL061C, strain MRC1, stronger effect = lower value) was 0.0977 (active). The normalized growth (locus YCL069W, strain vba3, stronger effect = lower value) was 0.0793 (active), the normalized growth (locus YCR088W, strain abp1, stronger effect = lower value) was 0.111 (active) and the normalized growth (locus YDL005C, strain med2, stronger effect = lower value) was 0.327 (active). The normalized growth (locus YDL035C, strain GPR1, stronger effect = lower value) was 0.0672 (active), the normalized growth (locus YDL040C, strain nat1, stronger effect = lower value) was 0.113 (active) and the normalized growth (locus YDL074C, strain BRE1, stronger effect = lower value) was 0.157 (active). For the same compound, the normalized growth (locus YDL101C, strain DUN1, stronger effect = lower value) was 0.086 (active), the normalized growth (locus YDL134C, strain PPH21, stronger effect = lower value) was 0.0637 (active) and the normalized growth (locus YDL185W, strain tfp1, stronger effect = lower value) was 0.542 (active). The normalized growth (locus YDL192W, strain arf1, stronger effect = lower value) was 0.156 (active), the normalized growth (locus YDR001C, strain nth1, stronger effect = lower value) was 0.105 (active) and the normalized growth (locus YDR069C, strain doa4, stronger effect = lower value) was 0.228 (active). For the same compound, the normalized growth (locus YDR101C, strain arx1, stronger effect = lower value) was 0.101 (active), the normalized growth (locus YDR137W, strain rgp1, stronger effect = lower value) was 0.449 (active) and the normalized growth (locus YDR150W, strain NUM1, stronger effect = lower value) was 0.0966 (active). For the same compound, the normalized growth (locus YDR159W, strain sac3, stronger effect = lower value) was 0.135 (active), the normalized growth (locus YDR162C, strain NBP2, stronger effect = lower value) was 0.0614 (active) and the normalized growth (locus YDR195W, strain ref2) was 0.254 (active). For the same compound, the normalized growth (locus YDR297W, strain sur2, stronger effect = lower value) was 0.1 (active), the normalized growth (locus YDR318W, strain mcm21, stronger effect = lower value) was 0.0866 (active) and the normalized growth (locus YDR334W, strain swr1, stronger effect = lower value) was 0.0914 (active). The normalized growth (locus YDR335W, strain msn5, stronger effect = lower value) was 0.101 (active), the normalized growth (locus YDR388W, stronger effect = lower value) was 0.0742 (active) and the normalized growth (locus YDR392W, strain spt3, stronger effect = lower value) was 0.106 (active). The normalized growth (locus YDR502C, strain sam2, stronger effect = lower value) was 0.0927 (active), the normalized growth (locus YEL003W, strain gim4, stronger effect = lower value) was 0.0768 (active) and the normalized growth (locus YEL037C, strain rad23, stronger effect = lower value) was 0.129 (active). For the same compound, the normalized growth (locus YEL061C, strain CIN8 (second series), stronger effect = lower value) was 0.084 (active), the normalized growth (locus YEL061C, strain CIN8, stronger effect = lower value) was 0.0807 (active) and the normalized growth (locus YER015W, strain faa2, stronger effect = lower value) was 0.0977 (active). For the same compound, the normalized growth (locus YER016W, strain bim1, stronger effect = lower value) was 0.0966 (active), the normalized growth (locus YER110C, stronger effect = lower value) was 0.129 (active) and the normalized growth (locus YER111C, strain swi4, stronger effect = lower value) was 0.123 (active). For the same compound, the normalized growth (locus YER155C, strain BEM2 (second series), stronger effect = lower value) was 0.329 (active), the normalized growth (locus YER155C, strain BEM2, stronger effect = lower value) was 0.0986 (active) and the normalized growth (locus YER167W, strain BCK2, stronger effect = lower value) was 0.064 (active). The normalized growth (locus YFR010W, strain ubp6, stronger effect = lower value) was 0.302 (active), the normalized growth (locus YGL078C, strain dbp3, stronger effect = lower value) was 0.908 (active) and the normalized growth (locus YGL086W, strain mad1, stronger effect = lower value) was 0.0803 (active). For the same compound, the normalized growth (locus YGL167C, strain pmr1, stronger effect = lower value) was 0.191 (active), the normalized growth (locus YGL173C, strain kem1, stronger effect = lower value) was 0.226 (active) and the normalized growth (locus YGL227W, strain vid30, stronger effect = lower value) was 0.0914 (active). The normalized growth (locus YGL240W, strain doc1, stronger effect = lower value) was 0.166 (active), the normalized growth (locus YGL248W, strain PDE1, stronger effect = lower value) was 0.0653 (active) and the normalized growth (locus YGL253W, strain hxk2, stronger effect = lower value) was 0.0717 (active). For the same compound, the normalized growth (locus YGR078C, strain PAC10, stronger effect = lower value) was 0.0678 (active), the normalized growth (locus YGR135W, strain pre9, stronger effect = lower value) was 0.0918 (active) and the normalized growth (locus YGR229C, strain SMI1, stronger effect = lower value) was 0.0729 (active). The normalized growth (locus YGR252W, strain gcn5, stronger effect = lower value) was 0.213 (active), the normalized growth (locus YHR013C, strain ard1, stronger effect = lower value) was 0.139 (active) and the normalized growth (locus YHR027C, strain rpn1, stronger effect = lower value) was 0.174 (active). For the same compound, the normalized growth (locus YHR030C, strain SLT2, stronger effect = lower value) was 0.0646 (active) and 0.118 (active), the normalized growth (locus YHR079C, strain IRE1 (second series), stronger effect = lower value) was 0.0993 (active) and the normalized growth (locus YHR079C, strain IRE1, stronger effect = lower value) was 0.155 (active). The normalized growth (locus YHR094C, strain hxt1, stronger effect = lower value) was 0.0943 (active), the normalized growth (locus YHR129C, strain ARP1, stronger effect = lower value) was 0.0814 (active) and the normalized growth (locus YHR142W, strain chs7, stronger effect = lower value) was 0.0981 (active). For the same compound, the normalized growth (locus YHR200W, strain rpn10, stronger effect = lower value) was 0.133 (active), the normalized growth (locus YIL066C, strain RNR3, stronger effect = lower value) was 0.0659 (active) and the normalized growth (locus YIL073C, strain SPO22, stronger effect = lower value) was 0.202 (active). For the same compound, the normalized growth (locus YIL125W, strain kgd1, stronger effect = lower value) was 0.964, the normalized growth (locus YIR030C, strain dcg1, stronger effect = lower value) was 0.0973 (active) and the normalized growth (locus YJL092W, strain hpr5, stronger effect = lower value) was 0.093 (active). The normalized growth (locus YJL095W, strain BCK1 (second series), stronger effect = lower value) was 0.0703 (active), the normalized growth (locus YJL095W, strain BCK1, stronger effect = lower value) was 0.0666 (active) and 0.127 (active) and the normalized growth (locus YJL115W, strain asf1, stronger effect = lower value) was 0.113 (active). The normalized growth (locus YJL129C, strain trk1, stronger effect = lower value) was 0.117 (active), the normalized growth (locus YJL134W, strain LCB3, stronger effect = lower value) was 0.0818 (active) and the normalized growth (locus YJL154C, strain vps35, stronger effect = lower value) was 0.123 (active). The normalized growth (locus YJL164C, strain tpk1, stronger effect = lower value) was 0.0872 (active), the normalized growth (locus YJL166W, strain qcr8, stronger effect = lower value) was 0.0816 (active) and the normalized growth (locus YJL168C, strain set2, stronger effect = lower value) was 0.0995 (active). The normalized growth (locus YJL187C, strain SWE1 (second series), stronger effect = lower value) was 0.0726 (active).

Source: PubChem BioAssay AID1159580 (chemical genetic matrix, 2015)
